For 32 molecules, outcome results are on record in PubChem BioAssay AID463229 (Broad Institute, 2010).

Out of some 2,300 compounds screened, about 2,100 (91%) were called active.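 The calls were made as follows: active = compounds raising the signal whose fitted half-maximal concentration is at or below their top tested dose (cut at about 25 µM in these data); inconclusive = flat fit at 30 to 70% activity, or a poor fit; inactive = the rest.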 So high a share suggests a set chosen from earlier hits. Only a sample is shown. Measured potencies and affinities stand elsewhere.

This assay can be described thus: cytokine-free beta-cell viability effect – INS-1E rat cells, ATP luminescence, cherry pick, counter-screen for beta-cell apoptosis protection project, dose response (AID 463229). To be noted: INS-1E rat beta cells, no cytokines, CellTiter-Glo ATP, 48 h; series mostly up to 26 µM. In general terms: The purpose of a counterscreen is to sort out artefacts and off-target activity.
Take `CCN(CC(=O)Nc1ccc(NC(C)=O)cc1)C(=O)CCCOc1ccc(C(C)(C)C)cc1`: the molecule was called inactive.

On to `CC(=O)Oc1ccc(N(C(C)=O)S(=O)(=O)c2cccs2)c2ccccc12`, for which the call was inactive. In the case of `Cc1ccc(O)c(CNc2cccc3cccnc23)c1` it was “inactive”; in that of `Cc1nc(C(F)(F)F)c(C(=O)N/N=C(\N)c2ccccn2)s1`, “inactive”; in that of `COc1ccc(/C=C/C(=O)NC(=S)Nc2ccccc2C(=O)NC2CCCCC2)cc1`, “inactive”. The same measure for `O=C1CSC(c2ccccc2F)N1` (configuration not stated): “inactive”. In the case of `CC(=O)c1c(C)[nH]c(C(=O)CN2CCN(S(=O)(=O)c3ccccc3)CC2)c1C` it was “inactive”; in that of `CCOc1ccc(-n2c(=O)[nH]cc(C(=O)Nc3ccc(OC)c(OC)c3)c2=O)cc1`, “inactive”; in that of `CCCOc1ccc(C(=O)C(CN2CCOCC2)c2ccccc2)cc1` (configuration not stated), “inactive”. In the case of `CC(NC(=O)C1CCC(C(=O)NC(C)c2ccccc2)CC1)c1ccccc1` (configuration not stated), the result was inactive. In the case of `CC(=O)c1ccccc1OCCOCCOc1ccccc1C(C)=O` it was “inactive”; in that of `Cc1cc(C)c2c(C)[nH]nc2n1`, “inactive”. As to `O=C(c1ccccc1)C(CCC(CN1CCOCC1)C(=O)c1ccccc1)CN1CCOCC1` (configuration not stated), the call was inactive. In the case of `CC(=O)SC1CC(=O)N(c2c(C)cccc2C)C1=O` (configuration not stated) it was “inactive”; in that of `COc1ccccc1/C=N\Nc1cc(C)nc(-n2nc(C)cc2C)n1`, “inactive”. The same measure for `O=C(Nc1ccc(Nc2ccncc2)cc1)c1ccc(Nc2ccnc3ccc([N+](=O)[O-])cc23)cc1[N+](=O)[O-]`: “inactive”; for `O=c1c(Cl)c2oc3ccccc3nc-2c2ccccc12`: “inactive”. As to `CCN(CC)c1ccc(N=C2C(=O)Nc3ccccc32)cc1`, the molecule was called inactive.

With `O=C1CSC(c2cccnc2)N1CC1CC1` (configuration not stated), the call was inactive. The same measure for `Cc1ccccc1NC(=S)Nc1cccc2cnccc12`: “inactive”. In the case of `COc1ncnc(OC)c1S(=O)(=O)Nc1ccc(C(F)(F)F)cc1` it was “inactive”; in that of `Cc1ccccc1Cn1ccc(=NCc2ccccc2)cc1`, “inactive”. The same measure for `Cc1ccc(S(=O)(=O)N2CCCCC2c2cccnc2)c(C)c1C` (configuration not stated): “inactive”.

For `Cc1ccc(Oc2nc(-c3ccccn3)nc3ccccc23)cc1`, the result was inactive. As to `Nc1ccc(N2CCCCC2)cc1N1CCCCC1`, the molecule was classed as inactive. In the case of `CC(=O)Oc1c(Cl)cc(N(C(C)=O)S(=O)(=O)c2ccccc2)c2ccccc12` it was “inactive”. Take `O=C(COC(=O)Cn1cnc2ccccc2c1=O)Nc1ccc2c(c1)OCO2`: the molecule was called inactive. On to `CC(C)OCCCNC(=S)N1CCC(C(=O)c2ccc(Cl)cc2)CC1`, for which the call was inactive. The same measure for `CC(C)(C)n1[nH]c2c3c(ccc2c1=O)C(=O)c1ccccc1C3=O`: “inactive”; for `CCCCC[n+]1ccn(C2=C([O-])c3ccccc3C(=O)/C2=N\S(=O)(=O)c2ccccc2)c1`: “inactive”; for `CCCCN(C)CCNC(=O)c1cc2c(-c3ccccc3F)nn(C)c2s1`: “inactive”.

With `CC(C(c1cccs1)c1c(N)n(C)c(=O)n(C)c1=O)[N+](=O)[O-]` (configuration not stated), the molecule was called inactive.
